In the library only some 12% were active in any assay of this set; here they are far more common.
Cycloheximide cs = counter-screen hit for Shiga toxin inhibitors, cycloheximide. 12% of 300,000 active. max response, %. cell reporter, cycloheximide protein synthesis inhibition counterscreen; in the data active = max response mostly above about 13%, no sharp cut-off; inactive = mostly below about 14%; note: read at 38.3 µM for the half of the compounds with a filed dose; 0% is about no effect
SARS PLpro yeast = SARS-CoV PLP inhibition in yeast. Potency, µM (titrated, usually from 32.9 µM), without a hit: top-dose activity, positive = growth rescue, most hits filed as activators. 0.19% of 330,000 active. S. cerevisiae expressing SARS-CoV PLpro, growth rescue; note: potency is the fitted concentration of half-maximal effect; 0% is about no effect; nearly all actives have a fitted effect of over 55% in size
NS1 function inh = blocks influenza NS1 protein function; Potency, µM (titrated, usually from 46.1 µM), without a hit: at the highest dose activity, positive = more growth; 0.4% of 270,000 active; note: potency is the fitted concentration of half-maximal effect; actives are rising curves; nearly all actives have a fitted effect of over 50% in size
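A cell-based growth assay was used: compounds that relieve NS1-induced slow growth of budding yeast raise OD600. Assay medium was yeast nitrogen base with ammonium sulphate and -URA supplement, pH 6.0, with 2% galactose.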
Shiga inhibitor = blocks Shiga toxin action in Vero cells. Vero cells, Shiga toxin protein synthesis inhibition reporter. inhibition, % at 38.7 µM. 9.2% of 290,000 active. AID 2315; in the data active = inhibition mostly above about 28%, no sharp cut-off; inactive = mostly below about 43%; note: 0% is about no effect
* = called active by the depositor. Unless noted, calls come from the whole dose curve.

CCOc1ccc(N/C(=N/c2nc(C)cc(C)n2)NC(C)=O)cc1 was read as Cycloheximide cs 3, SARS PLpro yeast -2%, NS1 function inh 5% and Shiga inhibitor 14.
CCOc1cc(/C=N/NC(=O)c2nn(C)cc2Br)ccc1OCc1ccccc1Cl was read as Cycloheximide cs -1, SARS PLpro yeast 6%, NS1 function inh -5% and Shiga inhibitor 3.
CC1CCCCN1S(=O)(=O)c1ccc(S(=O)(=O)NCCc2ccncc2)cc1 (centres undefined) was read as Cycloheximide cs -1, SARS PLpro yeast -4%, NS1 function inh -9% and Shiga inhibitor -4.
Screening COC(C(=O)N/N=C(\C)c1ccc(C)cc1)c1ccccc1 (centres undefined) returned Cycloheximide cs 11*, SARS PLpro yeast -1%, NS1 function inh -7% and Shiga inhibitor 19.
For Cc1ccc(Nc2nnns2)cc1C the results were Cycloheximide cs -2, SARS PLpro yeast 2%, NS1 function inh -53% and Shiga inhibitor -14.
`CCOC(=O)CCNC(=O)c1ccc2nc(C3CCCCC3)oc2c1` gave Cycloheximide cs 17*, SARS PLpro yeast 3%, NS1 function inh -15% and Shiga inhibitor 27.
`O=C(O)c1cccc2c(/C=N/Nc3ccccn3)c[nH]c12` gave Cycloheximide cs 39*, SARS PLpro yeast 2%, NS1 function inh 1% and Shiga inhibitor 70*.
Cc1c(C(=O)C(=O)N2CCN(Cc3ccc4c(c3)OCO4)CC2)c2ccccc2n1C was read as Cycloheximide cs -3, SARS PLpro yeast 3%, NS1 function inh -12% and Shiga inhibitor -13.
For Cn1nccc1C(=O)Nc1ccc(Cl)cc1 the results were Cycloheximide cs 28*, SARS PLpro yeast -2%, NS1 function inh -21% and Shiga inhibitor 68*.
For COc1ccccc1/C=N/NC(=O)c1sc(C)nc1C the results were Cycloheximide cs 2, SARS PLpro yeast -2%, NS1 function inh 2% and Shiga inhibitor 15.
For O=C(Nc1ccc(F)c(F)c1)c1ccco1 the results were Cycloheximide cs 45*, SARS PLpro yeast 1%, NS1 function inh 2% and Shiga inhibitor 89*.
For CCOC(=O)c1oc2nc3c(cc2c1N)CCCC3 the results were Cycloheximide cs 50*, SARS PLpro yeast -2%, NS1 function inh -11% and Shiga inhibitor 77*.
COc1ccc2nc(SC)c(C#N)cc2c1 was read as Cycloheximide cs 17, SARS PLpro yeast 0%, NS1 function inh -2% and Shiga inhibitor 38.
Screening CC(C)=CC(=O)Nc1ccc(Cl)cc1 returned Cycloheximide cs 54*, SARS PLpro yeast -2%, NS1 function inh -2% and Shiga inhibitor 55*.
Screening N#Cc1c2ccc(O)cc2n2ccccc12 returned Cycloheximide cs 27*, SARS PLpro yeast -4% and Shiga inhibitor 27.
For C/C(=N\NC(=O)c1ccc(N(C)C)cc1)c1cccnc1 the results were Cycloheximide cs 23*, SARS PLpro yeast -7%, NS1 function inh 8% and Shiga inhibitor 44.
Screening O=[N+]([O-])c1ccc(C2Oc3ccccc3C3CC(c4ccccc4)=NN32)s1 (centres undefined) returned Cycloheximide cs 61*, SARS PLpro yeast -94%, NS1 function inh -31% and Shiga inhibitor 114*.
CCC(=O)Nc1cccc(NC(=S)NC(=O)c2ccc(Cl)cc2Cl)c1 was read as Cycloheximide cs 42*, SARS PLpro yeast 2%, NS1 function inh 22% and Shiga inhibitor 23.
For NC(=O)c1ccc(NC(=O)c2ccc3c(c2)CCN3S(=O)(=O)c2ccccc2)cc1 the results were Cycloheximide cs -8, SARS PLpro yeast 3%, NS1 function inh -15% and Shiga inhibitor -2.
`N#C/C(=C\c1cc(Cl)c(OCc2ccc(Cl)cc2)c(Cl)c1)C(N)=O` gave Cycloheximide cs 30*, SARS PLpro yeast -1%, NS1 function inh -31% and Shiga inhibitor 53*.
COc1ccc(C(=S)N2CCOCC2)cc1OC(=O)c1ccc([N+](=O)[O-])cc1[N+](=O)[O-] was read as Cycloheximide cs 7, SARS PLpro yeast -6%, NS1 function inh -3% and Shiga inhibitor -10.
`CN(C(=O)c1cc(COc2ccc(F)cc2Cl)on1)C1CCCc2ccccc21` (centres undefined) gave Cycloheximide cs 1, SARS PLpro yeast -1%, NS1 function inh -4% and Shiga inhibitor 6.
For O=C(Nc1nc(-c2cc(Cl)sc2Cl)cs1)c1ccccc1 the results were Cycloheximide cs 49*, SARS PLpro yeast -33%, NS1 function inh -4% and Shiga inhibitor 167*.
`COc1ccc(OC)c(C(=O)NC2CCSc3ccccc32)c1` (centres undefined) gave Cycloheximide cs -2, SARS PLpro yeast -20%, NS1 function inh -26% and Shiga inhibitor -5.
Cc1ccsc1C(=O)NCCc1ccc(S(N)(=O)=O)cc1 was read as Cycloheximide cs -1, SARS PLpro yeast 3%, NS1 function inh 15% and Shiga inhibitor 24.
`COc1cc([N+](=O)[O-])cc(/C=N/NC(=O)c2ccc(NC(=O)c3ccc(C)cc3)cc2)c1O` gave Cycloheximide cs -3, SARS PLpro yeast 0%, NS1 function inh 6% and Shiga inhibitor -5.
Screening COc1ccc(-c2nc(-c3cccnc3)no2)cc1 returned Cycloheximide cs 45*, SARS PLpro yeast 1%, NS1 function inh -6% and Shiga inhibitor 59*.
For CC(C)N1CCN(Cc2cnc(N3CCCC3)s2)CC1CCO (centres undefined) the results were Cycloheximide cs -3, SARS PLpro yeast 1%, NS1 function inh 4% and Shiga inhibitor -7.
For COc1ccc(NC(=O)c2cccc(NC(=O)c3ccccc3)c2)cc1 the results were Cycloheximide cs 18*, SARS PLpro yeast 1%, NS1 function inh -11% and Shiga inhibitor 25.
O=c1c2ccccc2nc(SCc2nnc(-c3ccccc3Br)o2)n1Cc1ccco1 was read as Cycloheximide cs 17*, SARS PLpro yeast -3%, NS1 function inh inconclusive and Shiga inhibitor -9.
`c1ccc(OCc2nnc(-c3ccccc3)o2)cc1` gave Cycloheximide cs 26*, SARS PLpro yeast 2% and Shiga inhibitor 118*.
`COc1ccc(N2CCN(c3nccs3)CC2)cc1` gave Cycloheximide cs 37*, SARS PLpro yeast -1%, NS1 function inh -18% and Shiga inhibitor 72*.
`CCOc1ncccc1C(=O)NCc1ccccc1F` gave Cycloheximide cs 9, SARS PLpro yeast -2%, NS1 function inh 2% and Shiga inhibitor 14.
Screening c1cncc(Nc2nc(-c3ccncc3)cs2)c1 returned Cycloheximide cs 1, SARS PLpro yeast -2%, NS1 function inh -6% and Shiga inhibitor -5.
For O=C(NC1C(=O)NNC1c1ccccc1)c1ccccc1 (centres undefined) the results were Cycloheximide cs 21*, SARS PLpro yeast 1%, NS1 function inh 6% and Shiga inhibitor 116*.
COc1ccccc1C(=O)NC(=O)CSc1nnnn1C was read as SARS PLpro yeast 1%.
Screening CC(=O)N1CCc2cc(S(=O)(=O)N3CC(C)CC(C)C3)ccc21 (centres undefined) returned Cycloheximide cs -2, SARS PLpro yeast 20%, NS1 function inh 15% and Shiga inhibitor -3.
Screening Cc1ccc(NC(=O)CN(C)CC(=O)Nc2sc3c(c2C(N)=O)CCC3)cc1 returned Cycloheximide cs -1, SARS PLpro yeast -2%, NS1 function inh -12% and Shiga inhibitor -4.
